This excerpt belongs to a sample that is enriched for hits.
ST2 IL33 inh – inhibitors of human ST2 (IL1RL1) binding to IL-33; Q01638; AlphaLISA ST2-Fc/biotin-IL-33 interaction, 1 h; inhibition, % for hits at 17 µM; hit rate 2.3% among 78,000; in the data active means inhibition above about 30%
* hit, by the source's call; i = inactive; ! = not confirmed by another sample.

SMILES	ST2 IL33 inh
COCC(=O)NC[C@@H]1C=C(C)[C@H](CC(=O)O)C[C@H]1C(C)C	32%*
CCOc1ccc(CNc2ccc3c(c2)ncn3C(C)(C)C)cc1	i
CC1CCCC[C@H]2C(=O)C=C[C@H](O)[C@@H]2CC(=O)O1 (stereo not given in full)	46%*
OCCNc1cc(-c2nccc(C3CCCC3)n2)c2cc[nH]c2n1	i
COc1ccc(-n2c(CN3CCN(S(=O)(=O)c4cccc(OC)c4)CC3)nc3cccnc32)cc1	i
C=CCN(CC=C)C(=O)CN1CC=C(n2c(=O)[nH]c3ccccc32)CC1	31%*
COC(=O)c1c(NC(=O)COc2cc(C)cc(C)c2)sc2c1C(C(=O)OC)CC2 (stereo not given)	i
COC(=O)[C@H](Cc1ccc(OC)cc1)NC(=O)[C@@H]1CN(C(=O)NC(C)C)CCN1C(=O)NC1CCCCC1	i
O=C(Nc1cccc(Cl)c1)c1cc(=O)c2ccccc2o1	i
COc1ccc(C2C(C#N)=C(N)Oc3n[nH]c(C)c32)cc1COc1ccccc1C (stereo not given)	i
CC1CN(c2c3c(c(C#N)c4nc5ccccc5n24)CCC3)CC(C)O1 (stereo not given)	i
COc1ccc(Cl)cc1/C=C1\C(=O)N(c2ccc(Cl)c(C(=O)O)c2)N=C1C	74%*
O=[N+]([O-])c1cc(CN2CCCCC2)ccc1O	i
COCc1nc(N2CCCC(c3nc(C(C)C)no3)C2)c2cnn(C)c2n1 (stereo not given)	i
COc1cc(NC(=O)C2CCCN2C(=O)c2ccc(-c3noc(C)n3)cc2)cc(OC)c1 (stereo not given)	i
CCC(=O)Oc1ccc2c(=O)c(-c3ccc4c(c3)OCCO4)c(CC)oc2c1	i
CCCCNC(=O)C1c2cc(OC)c(OC)cc2C(=O)N(C)C1c1ccccc1F (stereo not given)	i
Fc1ccccc1OCCOc1cccc2cccnc12	i
CC1(C)Oc2ccc(NC(=O)c3ccc(C(=O)c4ccccc4)cc3)cc2O1	i
Cc1ccc(NC(=O)c2cc3cc(Cl)cc(Cl)c3oc2=O)cc1	i
Cc1c(C(c2ccccc2)c2c(C)n(C)n(-c3ccccc3)c2=O)c(=O)n(-c2ccccc2)n1C	i
Cc1ccc(C(=O)Nc2nc(-c3ccccc3)cs2)c(Cl)c1	i
Cc1nc2nc(SCC(=O)NC(C)(C)C)nn2c(C)c1Cc1ccc(Cl)cc1	i
COc1cccc(NC(=O)N[C@H]2[C@H](O)[C@@H](N3CCCC3)[C@@H]3OC[C@H]2O3)c1	47%*
Cc1cc(CN(C)Cc2cc3cc4c(cc3[nH]c2=O)CCC4)no1	i
SMILES	ST2 IL33 inh
COCCN1CCCC2(CCN(Cc3ccc(Oc4ncccn4)cc3)C2)C1 (stereo not given)	i
COc1cccc(C2C(N3C(=O)c4ccccc4C3=O)C(=O)N2c2ccc(C)c(C)c2)c1 (stereo not given)	i
O=C1C[C@H]2CC[C@@H](CN1)N2C(=O)Cc1ccc(NC(=O)C2CC2)cc1	43%*
COCC(=O)Nc1c(C(=O)Nc2ccc(F)cc2)oc2ccccc12	i
O=C(NC1CCCC1)c1noc2c1CCc1ccccc1-2	i
COc1ccc2nc3sc(C(=O)NCc4ccccc4OC)cc3cc2c1	i
CC(C)CCNC(=O)CSc1nc(-c2ccc3c(c2)OCO3)nc2cc(=O)[nH]n12	i
Cc1nnnn1CCCN1CCOC(c2ccc(Cl)c(Cl)c2)C1 (stereo not given)	i
Oc1oc(-c2ccc(Cl)cc2)nc1C=Nc1cc(Cl)ccc1Cl	i
O=[N+]([O-])c1ccc(CSc2nc3ccccc3o2)cc1	35%*
O=C(NCc1cnn2ccccc12)c1cccc(Cn2cccn2)c1	i
CN1CCC2(CC1)CN(Cc1ccc(S(C)(=O)=O)cc1)CCN2C	i
CCOc1ccccc1NC(=O)NCCc1nc2cccnc2n1Cc1ccc(C)cc1	i
Cc1ccc(NC(=O)CN2C(=O)C(=O)c3ccccc32)cc1C	i
CCOc1ccccc1/C=C1\N=C(c2ccc(OC)c([N+](=O)[O-])c2)OC1=O	i
CCOc1cc(/C=C2\C(=O)Nc3ccc(Br)cc32)c(Br)cc1OC	41%*
O=C1C(=O)N(Cc2ccccc2)c2ccc(Br)cc21	30%*
Cc1ccc(N2C(=O)C3C4C=CC(C)(O4)C3C2=O)cc1[N+](=O)[O-] (stereo not given)	i
CC(C)c1cc(NCc2cccnc2N2CCCC(O)C2)nc(C(F)(F)F)n1 (stereo not given)	i
COc1cccc(C2C3=C(CC(C)(C)CC3=O)Nc3nc(SCc4ccccc4)nn32)c1 (stereo not given)	i
CCC(C)NC(=O)CSc1nc2nc(C)c(Cc3ccc(Cl)cc3)c(C)n2n1 (stereo not given)	i
CCCCOc1ccc(/C=c2\sc3nc(=O)c(C)nn3c2=O)cc1OC	i
COc1ccc(NC(=O)Nc2ccc(I)cc2)cc1	i
